CIT2-GFP yeast = modulators of TOR pathway CIT2-GFP in S. cerevisiae. GFP response vs DMSO, % at 10 µM. 0.065% of 320,000 active. S. cerevisiae CIT2-GFP strain, flow cytometry, 3 h; 100 means same as DMSO wells;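 active means GFP response relative to DMSO above a set limit, near the screen mean plus 3 SD, cut at about 150% in these data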;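 further: ratio of well median GFP fluorescence to mean of DMSO wells on the plate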
AGP1-GFP MLPCN = modulators of TOR pathway AGP1-GFP in S. cerevisiae; S. cerevisiae AGP1-GFP multiplex flow cytometry, 3 h; GFP as percent of DMSO wells; GFP response vs DMSO, % at 10 µM; 0.02% of 320,000 active; AID 2066;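 active means GFP response relative to DMSO above a set limit, near screen average plus 3 SD, cut at about 150% in these data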;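 further: median GFP channel fluorescence of the gated AGP1 strain per well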
Efflux pump mplx = inhibitors of Candida antifungal efflux pumps expressed in yeast; S. cerevisiae Candida pump triplex, Nile Red efflux; AID 485275; 0.44% of 330,000 active; inhibition, % at 10 µM;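 active means plate passing quality check with inhibition over a set limit, or well fluorescence over plate mean plus 4 SD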;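 further: Nile Red retained in pooled yeast measured as flow cytometry median fluorescence; higher means more Nile Red kept so more efflux inhibition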
MEP2 TOR yeast = alters MEP2-GFP fluorescence in TOR pathway yeast screen; S. cerevisiae MEP2-GFP strain, flow cytometry GFP, 3 h; 100% = DMSO control level; GFP response vs DMSO, % at 10 µM; 0.51% of 330,000 active; AID 2016;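 active means GFP response versus DMSO above a set limit, roughly screen mean plus 3 SD, cut at about 180% in these data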;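 further: median GFP fluorescence of the barcode-gated MEP2-GFP cells per well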
RPL19A TOR yeast = alters RPL19A-GFP fluorescence in TOR pathway yeast screen. S. cerevisiae RPL19A-GFP strain, flow cytometry, 3 h; stronger effect = lower value. percent response vs DMSO, % at 10 µM. 0.3% of 330,000 active;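 active means percent response vs DMSO below 50%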;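 further: median channel GFP fluorescence of the barcoded RPL19A-GFP strain; lower means less RPL19A-GFP as with rapamycin TOR inhibition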
LAP4-GFP MLPCN = alters LAP4-GFP fluorescence in TOR pathway yeast screen; S. cerevisiae LAP4-GFP multiplex, flow cytometry GFP, 3 h; median GFP as percent of DMSO wells; GFP response vs DMSO, % at 10 µM; 0.34% of 320,000 active; AID 2023;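 active means GFP response vs DMSO above a set limit, about the screen mean plus 3 SD, cut at about 150% in these data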
LAP4 cherry2 = reconfirmed LAP4-GFP TOR pathway modulator in yeast. 20% of 590 active. S. cerevisiae LAP4-GFP strain, flow cytometry GFP, 3 h. GFP response vs DMSO, % at 10 µM. shares compounds with LAP4-GFP MLPCN;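 active means GFP signal as percent of the solvent control above about 150%, meaning raised reporter expression, limit read from the data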
MEP2-GFP pick2 = second confirmation of modulators of TOR reporter MEP2-GFP in yeast | shares compounds with LAP4-GFP MLPCN | 10% of 590 active | GFP response vs DMSO, % at 10 µM | S. cerevisiae MEP2-GFP strain, flow cytometry GFP, 3 h;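 active means GFP signal above 150% of the solvent control wells, that is a rise of more than half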;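 further: median channel GFP fluorescence of all gated yeast cells per well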
RPL19A GFP CP2 = reconfirmed modulator of RPL19A-GFP TOR reporter in yeast | 3% of 590 active | S. cerevisiae RPL19A-GFP strain, flow cytometry GFP, 3 h; stronger effect = lower value; 100% means same as DMSO wells | shares compounds with LAP4-GFP MLPCN | AID 2623 | GFP response vs DMSO, % at 10 µM;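 active means under 65% GFP response relative to DMSO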;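 further: median GFP channel fluorescence per well over the all cells gate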
CIT2-GFP pick2 = reconfirmed modulator of CIT2-GFP TOR reporter in yeast. shares compounds with LAP4-GFP MLPCN. S. cerevisiae CIT2-GFP strain, flow cytometry GFP, 3 h; DMSO control wells read 100%. GFP response vs DMSO, % at 10 µM. 8% of 590 active. AID 2624;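 active means GFP response vs DMSO above about 150%, limit read from the data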;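 further: median green fluorescence per well over all gated yeast cells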
AGP1-GFP pick2 = reconfirmed modulator of AGP1-GFP TOR reporter in yeast; shares compounds with LAP4-GFP MLPCN; AID 2643; percent response vs DMSO, % at 10 µM; 590 tested, under 10 active; S. cerevisiae AGP1-GFP strain, flow cytometry GFP, 3 h;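 active means over 150 percent of DMSO response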;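 further: median GFP channel fluorescence over all cells without mother daughter split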
Yeast autofluor = yeast s288c autofluorescence artifact, counter-screen. shares compounds with LAP4-GFP MLPCN. S. cerevisiae s288c, 520 nm autofluorescence, flow cytometry, 3 h; stronger effect = higher value; zero means same as solvent-only cells. fluorescence change (kMESF span) at 33 µM. 610 tested, under 10 active. AID 2757;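 active means fluorescence span over the dose series, or activity score, above about 33, limit read from the data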
A number is an active result. Sampled rows, rich in hits. Any-hit rate of the full collection: about 1.3%.

Results for O=C(Nc1ccccc1N1CCCCC1)c1cc(S(=O)(=O)N2CCOCC2)ccc1Cl ?
CIT2-GFP yeast: inactive; AGP1-GFP MLPCN: inactive; Efflux pump mplx: inactive; MEP2 TOR yeast: inactive; RPL19A TOR yeast: inactive; LAP4-GFP MLPCN: inactive

How did CC(C)(C)C1CCc2sc(-c3nnc(CCl)o3)cc2C1 (configuration not stated) do in these assays?
CIT2-GFP yeast: inactive; AGP1-GFP MLPCN: inactive; Efflux pump mplx: inactive; MEP2 TOR yeast: inactive; RPL19A TOR yeast: inactive; LAP4-GFP MLPCN: inactive; LAP4 cherry2: inactive; MEP2-GFP pick2: inactive; RPL19A GFP CP2: inactive; CIT2-GFP pick2: inactive; AGP1-GFP pick2: inactive

How did CCn1c(O)c(N=NC(=O)CNc2ccc(C)cc2)c2ccccc21 do in these assays?
CIT2-GFP yeast: inactive; AGP1-GFP MLPCN: inactive; Efflux pump mplx: inactive; MEP2 TOR yeast: inactive; RPL19A TOR yeast: inactive; LAP4-GFP MLPCN: inactive

What do the screens show for `CCOC(=O)c1ccc(NC(=O)Nc2ncc(Cl)cc2Cl)cc1`?
CIT2-GFP yeast: inactive; AGP1-GFP MLPCN: inactive; Efflux pump mplx: inactive; MEP2 TOR yeast: inactive; RPL19A TOR yeast: inactive; LAP4-GFP MLPCN: inactive; LAP4 cherry2: inactive; MEP2-GFP pick2: inactive; RPL19A GFP CP2: inactive; CIT2-GFP pick2: inactive; AGP1-GFP pick2: inactive

How did Clc1cc2cccnc2c2ncccc12 do in these assays?
CIT2-GFP yeast: inactive; AGP1-GFP MLPCN: inactive; Efflux pump mplx: inactive; MEP2 TOR yeast: inactive; RPL19A TOR yeast: inactive; LAP4-GFP MLPCN: 167.9; LAP4 cherry2: inactive; MEP2-GFP pick2: inactive; RPL19A GFP CP2: inactive; CIT2-GFP pick2: inactive; AGP1-GFP pick2: inactive

What do the screens show for `CCCS(=O)(=O)c1nnnn1-c1cccc(OC)c1`?
CIT2-GFP yeast: inactive; AGP1-GFP MLPCN: inactive; Efflux pump mplx: inactive; MEP2 TOR yeast: inactive; RPL19A TOR yeast: inactive; LAP4-GFP MLPCN: 204; Yeast autofluor: inactive

Results for Cc1ccc(-n2nc(C(=O)NN)c(C)c(C#N)c2=O)cc1Cl ?
CIT2-GFP yeast: inactive; AGP1-GFP MLPCN: inactive; Efflux pump mplx: inactive; MEP2 TOR yeast: active; RPL19A TOR yeast: inactive; LAP4-GFP MLPCN: inactive; LAP4 cherry2: inactive; MEP2-GFP pick2: inactive; RPL19A GFP CP2: inactive; CIT2-GFP pick2: inactive; AGP1-GFP pick2: inactive

What do the screens show for `CCOCCCNC(=O)C1CCCN(S(=O)(=O)c2cccc3nsnc23)C1` (configuration not stated)?
CIT2-GFP yeast: inactive; AGP1-GFP MLPCN: inactive; Efflux pump mplx: inactive; MEP2 TOR yeast: inactive; RPL19A TOR yeast: inactive; LAP4-GFP MLPCN: 234; LAP4 cherry2: inactive; MEP2-GFP pick2: inactive; RPL19A GFP CP2: inactive; CIT2-GFP pick2: inactive; AGP1-GFP pick2: inactive

What do the screens show for `Cc1cccn2c(=O)c3cc(C(=O)NCc4ccco4)c(=N)n(CCc4ccccc4)c3nc12`?
CIT2-GFP yeast: inactive; AGP1-GFP MLPCN: inactive; Efflux pump mplx: inactive; MEP2 TOR yeast: inactive; RPL19A TOR yeast: inactive; LAP4-GFP MLPCN: inactive

What do the screens show for `CCn1c(=O)c(C(=O)Nc2nc3ccccc3[nH]2)c(O)c2ccccc21`?
CIT2-GFP yeast: inactive; AGP1-GFP MLPCN: inactive; Efflux pump mplx: inactive; MEP2 TOR yeast: inactive; RPL19A TOR yeast: inactive; LAP4-GFP MLPCN: 176; Yeast autofluor: inactive

Source: PubChem BioAssay
